# Source: PubChem BioAssay (National Center for Advancing Translational Sciences (NCATS))
# Shown are actives, neighbours in structure and some others; about 10% of the full set was active somewhere.
# BAZ2B block = qHTS Assay for Inhibitors of BAZ2B; AlphaScreen BAZ2B-H3K14Ac peptide displacement; Potency, µM (highest dose often 114 µM), for the others: top-dose activity change, negative = inhibition, most hits filed as inhibitors; 4.4% of 360,000 active; AID 504333, 2011; also: % is scaled to controls: 0 for no effect and ±100 for the full control effect; nearly all actives have a fitted effect of over 60% in size
#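 Complex of BAZ2B and biotin-H3K14Ac (50 nM apiece) forms over 30 min at RT, then faces library compounds up to 110 uM for another 30 min; AlphaScreen beads added, 20 min dark incubation, luminescence read.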
# G9a block = qHTS Assay for Inhibitors of Histone Lysine Methyltransferase G9a | 8.8% of 350,000 active | G9a H3K9 monomethylation, AlphaScreen, 2 h | Histone-lysine N-methyltransferase EHMT2 (Homo sapiens), Q96KQ7 | Potency, µM (highest dose often 102 µM), for inactives: at the highest dose activity, negative = inhibition, usual class: inhibitors; also: % is scaled to controls: 0 for no effect and ±100 for the full control effect; nearly all actives have a fitted effect of over 75% in size
# Target sequence (Q96KQ7 913-1193 limits assumed): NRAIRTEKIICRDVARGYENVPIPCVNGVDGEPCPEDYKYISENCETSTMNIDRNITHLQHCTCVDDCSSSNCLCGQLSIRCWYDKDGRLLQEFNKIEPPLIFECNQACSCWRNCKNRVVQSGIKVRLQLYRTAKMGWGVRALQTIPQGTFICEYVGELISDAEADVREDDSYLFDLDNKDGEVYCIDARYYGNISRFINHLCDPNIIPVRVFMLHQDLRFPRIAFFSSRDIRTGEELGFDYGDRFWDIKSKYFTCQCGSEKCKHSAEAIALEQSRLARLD
#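 AlphaScreen detection with an anti-monomethyl H3K9 antibody quantified product after a 2 h room-temperature reaction containing 500 nM biotinylated H3K9 peptide, 20 µM SAM and 20 nM enzyme, which had been preincubated 15 min with compound.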
# GLS inh = qHTS for Inhibitors of Glutaminase (GLS) | AID 624170, 2012 | Glutaminase kidney isoform, mitochondrial (Homo sapiens), O94925 | GLS enzymatic activity, qHTS titration | 0.21% of 410,000 active | Potency, µM (highest dose often 45.5 µM), without a hit: top-dose activity change, negative = inhibition, usual class: inhibitors; also: % is scaled to controls: 0 for no effect and ±100 for the full control effect
#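 Coupled fluorescence readout: glutamate oxidase/HRP/Amplex Red detect glutamate formed by hKGA from L-glutamine (1 mM solution added). Buffer 45 mM KH2PO4 pH 8.2, 0.02% Tween-20; reads at t0 and 30 min RT.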
# HP1b chromo inh = HTS for Inhibitors of HP1-beta Chromodomain Interactions with Methylated Histone Tails | AlphaScreen HP1-beta / biotin-H3K9me3 peptide binding | Chromobox protein homolog 1 (Homo sapiens), P83916 | 0.56% of 390,000 active | Potency, µM (highest dose often 114 µM), for inactives: top-dose activity change, negative = inhibition, most hits filed as inhibitors; also: nearly all actives have a fitted effect of over 70% in size
# Target sequence (P83916 whole entry, looked up): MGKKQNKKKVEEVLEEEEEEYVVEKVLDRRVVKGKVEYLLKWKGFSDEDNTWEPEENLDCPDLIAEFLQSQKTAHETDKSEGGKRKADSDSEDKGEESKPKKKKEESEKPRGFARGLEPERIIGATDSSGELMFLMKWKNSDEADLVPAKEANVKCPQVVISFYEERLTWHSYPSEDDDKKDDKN
#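 HP1-beta protein (50 nM final) preincubated 30 min at room temperature with biotinylated H3(1-18)K9me3 peptide (50 nM) in PBS pH 7.4, 0.01% Tween-20, then compound added for 30 min. AlphaScreen streptavidin donor/nickel chelate acceptor beads (10 ug/mL final), 30 min dark, luminescence read.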
# L3MBTL1 inh = qHTS Assay for the Inhibitors of L3MBTL1; Lethal(3)malignant brain tumor-like protein 1 (Homo sapiens), Q9Y468; AlphaScreen L3MBTL1–H3K9me1 peptide binding; Potency, µM (series often up to 57.1 µM), without a hit: at the highest dose activity, negative = inhibition, usual class: inhibitors; 0.66% of 230,000 active; AID 485360, 2010; also: % is scaled to controls: 0 for no effect and ±100 for the full control effect; nearly all actives have a fitted effect of over 60% in size
#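 First, the protein-peptide complex forms for 30 min at room temperature (L3MBTL1 50 nM, biotinylated H3K9me1 peptide 75 nM). Next, compounds are pin-transferred and incubated 30 min. Finally, AlphaScreen beads are added and read after 30 min.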
# JMJD2A Tudor inh = qHTS Assay for Inhibitors of JMJD2A-Tudor Domain. Lysine-specific demethylase 4A (Homo sapiens), O75164. AlphaScreen JMJD2A-Tudor / H3K4me3 peptide binding. Potency, µM (highest dose often 114 µM), for the others: at the highest dose activity change, negative = inhibition, actives largely listed as inhibitors. 4.4% of 390,000 active. AID 504339, 2011; also: % is scaled to controls: 0 for no effect and ±100 for the full control effect; nearly all actives have a fitted effect of over 50% in size
# * hit, by the source's call; ? = inconclusive; / = no result shown; [ ] = dose if it differs, or a comment. Calls follow the shape of the dose curve; as a rule, active = well fitted curve in the direction sought with a large enough effect; inconclusive = small, poorly fitted or top-dose-only effect, or another doubt; inactive = no such curve, though single readings can be large; an effect the other way counts as inactive or inconclusive. Potency is read from the fitted curve at half-maximal effect.
SMILES,BAZ2B block,G9a block,GLS inh,HP1b chromo inh,L3MBTL1 inh,JMJD2A Tudor inh
c1ccc(CNc2ncnc3c2ncn3Cc2ccccc2)cc1,/,/,/,30%,/,-17%
Fc1ccccc1SCc1nnc(-c2ccccc2Br)o1,84%,-10%,-10%,-11%,57%,11µM*
Cc1ccc(CNC(=O)c2ccc(Cn3nc(C)c(Cl)c3C)o2)cc1,50µM*,?,0%,25%,-1%,?
O=C(/C=C/c1ccco1)N(Cc1cccc(F)c1)C1CCS(=O)(=O)C1 (configuration not stated),-26%,40µM*,-2%,23%,/,-24%
CC(=O)Nc1nc(C)c(-c2csc(Nc3ccccn3)n2)s1,?,-32%,2%,18%,-10%,-15%
COc1cc2[nH]c(=S)n(C3CC3)c(=O)c2cc1OC,-29%,18µM*,?,49%,-6%,-5%
COc1ccc(Nc2cc(C(=O)NCCCN(C)Cc3ccccc3)c3ccccc3n2)cc1,?,-47%[59 µM],0%,7%,/,?
CN(Cc1ccco1)c1ncnc2ccc(-c3cccc(Cl)c3)cc12,-19%,-24%[12.7 µM],/,/,4%,/
COC(=O)c1ccc([C@H]2Nc3ccc(S(=O)(=O)Nc4cccc(C)c4)cc3[C@H]3C=CC[C@H]32)cc1,40µM*,4.5µM*,?,-14%,/,35µM*
FC(F)(F)c1ccc(Cl)c(-n2c(-c3cc(-c4ccco4)[nH]n3)n[nH]c2=S)c1,-38%,16µM*,9%,11%,/,-30%
COc1ccc(S(=O)(=O)N2CCOC2CNC(=O)C(=O)NCCCn2ccnc2)cc1OC (configuration not stated),22µM*,14%,-1%,63%,-29%,-21%
CCOC(=O)c1c(C)[nH]c(CCC(=O)Nc2c(Cl)cc(OC)cc2OC)c1C,?,2%[59 µM],5%,3%[57 µM],/,?
CC1CCc2c(sc(NC(=O)c3cc(-c4ccc(F)cc4)on3)c2C(N)=O)C1 (configuration not stated),2%,-4%[59 µM],2%,13%,/,-7%
NC(=S)n1[nH]c(-c2ccc([N+](=O)[O-])cc2)c(N=Nc2ccc(Cl)cc2)c1=O,5.6µM*,45µM*,-11%,8%,?,63µM*
Fc1cccc(CSc2nc3ncccc3[nH]2)c1,-36%,-11%[59 µM],18%,24%,-4%,-13%
CCc1nc(SCC(=O)Nc2ccc(N(C)C)cc2)n[nH]1,-7%,-17%[0.501 µM],-4%,3%,-6%,-19%
CC(C)(C)NCc1cc(Br)ccc1OCc1cccs1,-1%,18µM*,2%,6%,-6%,-19%
Cc1cc2c(cc1S(=O)(=O)CCC(=O)N1CCC(C)CC1)OCC(=O)N2,23%,15%[59 µM],7%,63%,/,-7%
Cc1ccc(C2=C(O)C(=O)C(c3ccc(C)cc3)=C(O)C2=O)cc1,/,/,5%,-23%,/,25µM*
Cc1[nH]n(-c2ccc([N+](=O)[O-])cc2)c(=O)c1C=NCCN1CCN(C(=O)c2ccc(Br)cc2)CC1,-5%,?,3%,25%,/,-11%
Cc1ccccc1OCC(=O)N1CCC(c2nc3ccccc3s2)CC1,0%,3%[59 µM],2%,35%,/,-5%
CCn1ccc2cc(S(=O)(=O)N3CCCN(C(=O)Nc4ccccc4F)CC3)ccc21,-4%,-43%[59 µM],6%,10%[57 µM],/,-23%
CCC(=Cc1ccc(CC)cn1)CC,?,40µM*,2%,15%[57 µM],54%,-4%
